# Beta apoptosis: blocks beta cell apoptosis. INS-1E cytokine-induced death, ATP luminescence, 48 h; percent of positive-control rescue, neutral wells zero. protection from apoptosis, % (no concentration beside the values). hit rate 0.8% among 300,000;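 active = Every replicate reaches about 75%, or at least half do and their mean reaches it too, limit read from the data; inconclusive = At least half of replicates reach the limit but their mean does not; inactive = Under half of replicates reach the limit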;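 also: 0% = cytokine-treated negative control wells and 100% = positive control rescue; higher means more ATP so stronger rescue from cytokine killing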
# CSC inhib: blocks cancer stem cells. hit rate 1.1% among 300,000. inhibition, % at 7.5 µM. AID 2717. cancer stem cell-like cells viability, luminescence; in the data active = inhibition above about 75%; inconclusive = no clear call, values can overlap the other calls; tested in HMLE shEcad cells
# Gli-Sufu antag: blocks Gli-Sufu signaling in a luciferase reporter. Sufu-KO-LIGHT fibroblasts, Gli luciferase reporter luminescence. inhibition, % at 5 µM. hit rate 0.74% among 340,000. AID 588413;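 active = inhibition above about 55%, limit read from the data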;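 also: 0% = DMSO-treated cells and 100% = wells with medium but no cells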
# Mdm2 MdmX PPI: inhibitors of human Mdm2/MdmX interaction. hit rate 3% among 330,000. SaOS-2 split-luciferase Mdm2/MdmX complementation, luminescence. inhibition, % at 8 µM. AID 485346. O15151+Q00987;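 active = inhibition of at least 50% at 8 µM in the primary screen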
# Target sequence (O15151 whole entry, looked up): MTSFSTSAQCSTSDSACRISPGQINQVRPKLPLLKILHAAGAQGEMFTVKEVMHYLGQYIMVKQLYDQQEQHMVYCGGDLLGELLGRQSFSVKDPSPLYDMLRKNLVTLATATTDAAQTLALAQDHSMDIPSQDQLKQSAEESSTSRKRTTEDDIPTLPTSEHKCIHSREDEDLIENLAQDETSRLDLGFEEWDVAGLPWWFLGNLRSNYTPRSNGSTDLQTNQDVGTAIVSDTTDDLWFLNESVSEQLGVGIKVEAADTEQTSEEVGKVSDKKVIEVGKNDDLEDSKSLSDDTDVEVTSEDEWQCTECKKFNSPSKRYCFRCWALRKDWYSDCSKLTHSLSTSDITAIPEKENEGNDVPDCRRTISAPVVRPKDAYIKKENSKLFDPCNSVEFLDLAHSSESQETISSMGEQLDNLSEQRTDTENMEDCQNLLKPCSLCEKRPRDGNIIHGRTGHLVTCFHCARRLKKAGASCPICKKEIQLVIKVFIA
# Target sequence (Q00987 whole entry, looked up): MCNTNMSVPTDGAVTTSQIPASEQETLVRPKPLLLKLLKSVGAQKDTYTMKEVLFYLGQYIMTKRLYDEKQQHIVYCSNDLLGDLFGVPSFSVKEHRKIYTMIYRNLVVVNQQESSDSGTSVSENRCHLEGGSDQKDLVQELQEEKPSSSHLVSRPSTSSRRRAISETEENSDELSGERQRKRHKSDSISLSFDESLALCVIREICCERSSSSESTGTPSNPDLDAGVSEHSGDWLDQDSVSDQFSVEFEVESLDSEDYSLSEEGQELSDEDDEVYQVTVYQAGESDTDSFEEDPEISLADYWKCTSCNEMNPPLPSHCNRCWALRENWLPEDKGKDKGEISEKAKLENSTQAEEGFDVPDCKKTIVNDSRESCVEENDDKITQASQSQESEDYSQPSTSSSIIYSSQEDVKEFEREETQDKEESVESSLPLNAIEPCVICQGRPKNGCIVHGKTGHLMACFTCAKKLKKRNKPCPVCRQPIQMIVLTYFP
# Shn3 3UTR inh: inhibitors of Schnurri-3 3'UTR reporter in osteoblasts. inhibition, % at 12.5 µM. hit rate 0.52% among 360,000. Clone20 osteoblast Shn3 3'UTR firefly luciferase, 24 h;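 active = mean inhibition of at least 75% with every replicate also reaching 75%; inconclusive = mean inhibition at least 75% but some replicate below; inactive = mean inhibition below 75%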;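 also: 0% = median of neutral control wells and 100% = pilot-screen positive control compound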
# PAX8 inh HTS: lowers PAX8-driven luciferase in RMG-I cells; RMG-I TPO-luciferase reporter, SteadyGlo, 24 h; AID 652154; inhibition, % at 12.6 µM; hit rate 1.2% among 360,000;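 active = mean replicate inhibition at least 60% with every replicate also reaching 60%; inconclusive = only one of the two criteria is met; inactive = mean below 60% and not all replicates reaching 60%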;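 also: luciferase light reporting Pax8 driven TPO promoter activity; plate controls were median of neutral control wells for no effect and mitoxantrone controls for full effect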
# Mdm2 MdmX conf: human Mdm2/MdmX binding inhibition, confirmed | shares compounds with Mdm2 MdmX PPI | luminescent assay | inhibition, % at 8 µM | hit rate 55% among 10,000 | AID 489028; in the data active = inhibition above about 40%
# FLuc counter: counter-screen for Mdm2/MdmX inhibitors: full-length luciferase. SaOS-2 full-length luciferase counterscreen, luminescence. shares compounds with Mdm2 MdmX PPI. hit rate 77% among 6,200. inhibition, % at 8 µM;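 active = mean inhibition at 8 µM reaching about 37%, which flags the compound as non-specific, limit read from the data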;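 also: p53-null SaOS-2 cells with luciferase driven by a doxycycline-inducible promoter; compound on cells about two nights before reading with doxycycline added after day one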
# Active calls of the source: *; u = inconclusive; x = no result given. Most compounds without a hit are left out; they make up all but 4% or so of the library.
SMILES,Beta apoptosis,CSC inhib,Gli-Sufu antag,Mdm2 MdmX PPI,Shn3 3UTR inh,PAX8 inh HTS,Mdm2 MdmX conf,FLuc counter
COc1ccccc1NC(=S)N(Cc1ccco1)Cc1cc2cc(C)c(C)cc2[nH]c1=O,9,-11,7,59*,9,28,54*,56*
O=C(NC1Cc2ccccc2C1)[C@H]1[C@H](CO)[C@H]2Cn3c(cccc3=O)[C@H]2N1C(=O)C1CCC1,x,x,x,x,x,-2,x,x
O=C(CC1C[C@H](C(=O)N2CCOCC2)[C@@]2(CCC3CCCC3)c3[nH]c4ccccc4c3CCN2C1=O)NCC12CC3CC(CC(C3)C1)C2 (stereo partly specified),3,x,2,84*,81,-13,68*,38*
C[C@H]1CN([C@@H](C)CO)C(=O)c2cc(C3=CCCCC3)cnc2O[C@H]1CN(C)C(=O)C1CCOCC1,x,x,x,x,x,11,x,x
COc1ccc(NC(=O)C2CCN(c3cc(-c4ccccc4)nc4ncnn34)CC2)cc1OC,x,19,9,54*,60,x,36,60*
CCCCN(C)CCNC(=S)Nc1ccc2nc(N3CCN(CC)CC3)cc(C)c2c1,0,32,15,74*,-9,21,36,51*
O=C(C[C@@H]1C[C@H]2c3cc(NC(=O)Nc4ccccc4)ccc3O[C@H]2[C@H](CO)O1)NC1CCCC1,x,x,x,x,x,9,x,x
O=C(C[C@H]1C[C@H]2c3cc(NC(=O)C4CCC4)ccc3O[C@H]2[C@H](CO)O1)NCc1ccc2c(c1)OCO2,x,x,x,x,x,10,x,x
COc1cccc(-c2sc3ccccc3c2-c2ccc(OCCN3CCCC3)cc2)c1,5,104*,2,100*,48,0,22,x
COc1cccc(CNC(=O)c2cc3oc4ccccc4c3n2C)c1OC,-5,37,1,97*,-1,x,96*,47*
O=C(N/N=C/c1cc(Cl)cc([N+](=O)[O-])c1O)c1cc(-c2ccccn2)nc2ccccc12,68,45,0,59*,29,13,2,x
N#Cc1c(SCC(=O)Nc2ccc(Cl)cc2Cl)sc2c(O)cc(=O)[nH]c12,-4,-2,-6,62*,-17,-16,-8,x
CC1CCC(C(C)C)C(OC(=O)C[n+]2cc(-c3ccc(Cl)cc3)n3c2CCCCC3)C1 (stereo unspecified),106*,-4,65*,85*,60,102*,74*,36*
CCN(CC)CCn1c(SCC(=O)Nc2cccc(OC)c2)nc2c(sc3ccccc32)c1=O,7,16,1,51*,-4,19,36,x
O=C(CN1C(=O)c2ccccc2S1(=O)=O)c1ccc2c(c1)OCCCO2,-8,-7,96*,95*,94*,104*,81*,56*
C[C@H]1CN([C@@H](C)CO)C(=O)Cc2cc(NC(=O)Cn3cnnn3)ccc2O[C@@H]1CN(C)Cc1ccc(Cl)c(Cl)c1,x,x,x,x,x,2,x,x
C[C@@H]1CN([C@@H](C)CO)C(=O)Cc2cc(NC(=O)c3ccncc3)ccc2O[C@H]1CN(C)S(=O)(=O)c1ccc(Cl)cc1,x,x,x,x,x,7,x,x
CC(C)NC(=O)N(C)C[C@@H]1OCCCC[C@@H](C)Oc2ccc(NC(=O)C3CCCCC3)cc2C(=O)N([C@@H](C)CO)C[C@@H]1C,x,x,x,x,x,-4,x,x
Cc1onc(-c2ccccc2Cl)c1C(=O)Nc1cccc2cccnc12,7,53,-3,64*,37,x,17,x
CN1C2CCC1/C(=C\c1ccc(F)cc1)C(=O)/C2=C/c1ccc(F)cc1,2,0,19,89*,23,10,53*,19
COc1cccc(S(=O)(=O)N2C[C@@H](O)COC[C@@H]3O[C@@H](CC(=O)NCCCN4CCOCC4)CC[C@H]32)c1,x,x,x,x,x,-13,x,x
CC(=O)c1c(C)[nH]c(C(=O)Nc2ccccc2N2CCOCC2)c1C,2,-18,8,-5,-59,9,x,x
COc1ccc(Br)cc1/C(C)=N/NC1=NCCN1,10,4,26,23,46,x,x,x
c1ccc(-c2noc(-c3ccc4c(c3)OCO4)n2)nc1,74,95*,50,83*,75,x,86*,29
Cc1ccc(C(=O)Nc2cnc3ccccc3c2)cc1,3,20,-110,82*,86*,90*,-2,x
SMILES,Beta apoptosis,CSC inhib,Gli-Sufu antag,Mdm2 MdmX PPI,Shn3 3UTR inh,PAX8 inh HTS,Mdm2 MdmX conf,FLuc counter
O=C(Nc1csc([N+](=O)[O-])c1)Nc1c(Cl)cccc1Cl,-15,14,6,30,-59,5,x,x
Oc1c(CN2CCCCC2)cc(Br)c2cccnc12,96*,33,27,77*,56,x,75*,36*
Cc1cccc(C)c1NC(=O)CN1C(=O)S/C(=C\c2cccn2C)C1=O,-9,-11,1,80*,3,x,2,x
COc1ccc(NC(=O)C2=CC(c3cccs3)=NS(=O)(=O)N2C)cc1,-3,x,0,55*,16,25,31,x
CCN1CCc2c(sc(NC(=O)c3ccc(S(=O)(=O)N4CCOCC4)cc3)c2C(=O)OC)C1,-17,-8,45,64*,17,x,30,x
COc1ccc(-c2[nH]ncc2-c2ccc3c(c2)OCCO3)c(O)c1,-50,-11,-10,84*,11,x,90*,52*
Cc1cccc(-c2ccc([C@@H]3[C@H]4CN(S(=O)(=O)c5cn(C)cn5)CCCCN4[C@H]3CO)cc2)c1,x,x,x,x,x,-3,x,x
CCN(CC)C(=O)[C@H]1CC(CC(=O)NCC23CC4CC(CC(C4)C2)C3)C(=O)N2CCc3c([nH]c4ccccc34)[C@]12C (stereo partly specified),x,x,2,69*,-12,27,23,x
Cc1noc(C)c1NC(=O)N[C@H]1CC[C@@H](CCNC(=O)C2CC2)O[C@H]1CO,x,x,x,x,x,7,x,x
C[C@H](CO)N1C[C@H](C)[C@H](CN(C)C(=O)[C@H](C)c2ccccc2)OCc2ccccc2-c2c(n(C)c3ccccc23)C1=O,x,x,x,x,x,13,x,x
Cc1ccc2c(c1)Oc1ccc(NC(=O)CCCl)cc1C(=O)N2,-2,92*,19,67*,18,22,68*,102*
Cc1ccc(S(=O)(=O)Nc2ccc(O)c3cccnc23)cc1,0,21,8,42,27,33,x,x
O=[N+]([O-])c1ccc(NC(=S)NCc2ccc(F)cc2)cc1,x,45,-3,74*,17,-10,22,x
CN1CCN(C2=Cc3ccccc3Sc3cc(F)c(F)cc32)CC1,1,22,4,36,-6,6,x,x
Oc1ccccc1-c1nc(NCc2ccccc2)c2ccccc2n1,-5,29,3,56*,9,2,33,x
C[C@@H]1CN([C@@H](C)CO)C(=O)c2cc(-c3cccc(C#N)c3)cnc2O[C@@H]1CN(C)C(=O)c1cnccn1,x,x,x,x,x,-17,x,x
